Most compounds without a hit are left out; they make up all but 2.8% or so of the library.
Pol iota inh: DNA polymerase iota (human) inhibition | Q9UNA4 | Pol iota fluorescent replication assay, 10 min | Potency, µM (doses to about 115 µM), for the others: at the highest dose activity, negative = inhibition, usual class: inhibitors | 1% of 390,000 active; further: potency means the concentration at half of the fitted maximal effect
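Fluorescent replication assay read twice, at 0 min and 10 min after adding 50 nM (final) substrate. Enzyme (10 nM) and compounds were first incubated 15 min at room temperature; enzyme-free buffer wells were negative controls.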
POLK inh: blocks human DNA polymerase kappa activity; Q9UBT6; purified Pol kappa, fluorescent DNA synthesis assay, 10 min; Potency, µM (doses to about 107 µM), inactives show top-dose activity, negative = inhibition, most hits filed as inhibitors; 0.53% of 400,000 active; AID 588579; further: potency means the concentration at half of the fitted maximal effect; on the % scale 0 is the no-effect control and ±100 the full control effect
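Pol kappa 10 nM + cpd, 15 min RT; start w/ substrate 50 nM final; fluorescence kinetic read, 0 and 10 min. Neg ctrl: buffer, no enzyme.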
PI5P4K alpha inh: PI5P4K alpha (human) kinase inhibition; P48426; PI5P4Kalpha enzyme, ADP-Glo luminescence, 60 min; hits give low values; max response, %; 1.2% of 330,000 active; AID 652105; active means max response of -50% or lower; inconclusive means between -30% and -50%; inactive means -30% or higher; further: value at the top dose of about 77 µM; on the % scale 0 is the no-effect control and ±100 the full control effect
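Luminescence from ADP-Glo served as readout of PI5P4Kalpha activity in a qHTS format. Reaction: enzyme, substrate, compound, ATP at 5 microM final, 60 min at RT.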
Pol beta inh: inhibitors of human DNA polymerase beta; P06746; Pol beta primer extension/strand displacement, fluorescence kinetic; Potency, µM (series often up to 114 µM), inactives show top-dose activity change, negative = inhibition, hits mostly inhibitors; 1.3% of 340,000 active; AID 485314; further: potency means the concentration at half of the fitted maximal effect; on the % scale 0 is the no-effect control and ±100 the full control effect
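Enzyme-only controls used 10 nM Pol beta; buffer lacking enzyme served as negative control. Compound preincubated 15 min, then 50 nM substrate added; 0 and 10 min reads at room temperature.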
POLH inh: inhibitors of human DNA polymerase eta | recombinant Pol eta, fluorescent DNA replication assay | Potency, µM (doses to about 114 µM), inactives show at the highest dose activity change, negative = inhibition, usual class: inhibitors | 1.2% of 390,000 active | Q9Y253 | AID 588591; further: potency means the concentration at half of the fitted maximal effect; on the % scale 0 is the no-effect control and ±100 the full control effect
Target sequence (Q9Y253 whole entry, looked up): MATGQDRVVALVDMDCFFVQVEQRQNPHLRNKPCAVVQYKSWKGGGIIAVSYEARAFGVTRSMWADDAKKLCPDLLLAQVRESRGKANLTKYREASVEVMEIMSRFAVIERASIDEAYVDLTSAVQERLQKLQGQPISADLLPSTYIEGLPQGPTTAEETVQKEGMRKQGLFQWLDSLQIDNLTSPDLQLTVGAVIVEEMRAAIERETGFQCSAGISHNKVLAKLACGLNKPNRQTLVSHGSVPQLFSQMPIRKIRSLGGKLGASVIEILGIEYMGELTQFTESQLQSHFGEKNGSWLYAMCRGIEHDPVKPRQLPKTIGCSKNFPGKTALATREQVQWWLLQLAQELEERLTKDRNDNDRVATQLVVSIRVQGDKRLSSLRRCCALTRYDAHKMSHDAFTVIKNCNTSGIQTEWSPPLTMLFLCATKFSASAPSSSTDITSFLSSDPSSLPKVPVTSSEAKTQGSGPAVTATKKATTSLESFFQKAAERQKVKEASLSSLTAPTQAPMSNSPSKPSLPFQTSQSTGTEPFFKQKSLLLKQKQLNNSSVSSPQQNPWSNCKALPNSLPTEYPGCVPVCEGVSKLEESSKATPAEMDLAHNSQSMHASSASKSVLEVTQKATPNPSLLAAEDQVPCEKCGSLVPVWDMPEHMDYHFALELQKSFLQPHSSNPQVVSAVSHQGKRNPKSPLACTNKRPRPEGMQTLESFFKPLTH
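Pol eta at 10 nM preincubated with compounds 15 min at room temperature; reaction started with fluorescent substrate (50 nM final) and read kinetically at 0 and 10 min.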
WRN helicase inh: inhibitors of human WRN helicase | Q14191 | WRN helicase unwinding, fluorescent forked duplex, kinetic | Potency, µM (top dose mostly 114 µM), inactives show at the top dose activity change, negative = inhibition, hits mostly inhibitors | 0.46% of 360,000 active | AID 651768; further: potency means the concentration at half of the fitted maximal effect; on the % scale 0 is the no-effect control and ±100 the full control effect; nearly all actives have a fitted effect of over 55% in size
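WRN at 20 nM final was preincubated with compound for 15 min at room temperature; reaction started with 100 nM forked duplex oligonucleotide carrying fluorophore and quencher plus 2 mM ATP (final). Unwinding followed kinetically by red fluorescence (ex 525/em 598 nm).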
Active calls of the source: *; ? = inconclusive; . = no result shown; [ ] = another dose, or the depositor's remark. Unless noted, the call rests on the fitted dose curve; in most records, active means well fitted curve in the direction sought with a large enough effect; inconclusive means small, poorly fitted or top-dose-only effect, or another doubt; inactive means no such curve, though single readings can be large; an effect the other way counts as inactive or inconclusive.

SMILES	Pol iota inh	POLK inh	PI5P4K alpha inh	Pol beta inh	POLH inh	WRN helicase inh
CN(C)S(=O)(=O)c1cccc(NC(=O)CSc2nnnn2-c2ccccc2)c1	24%	-6%	2	?	-21%	-1%
CCn1c(SCC(=O)N/N=C(\C)c2ccco2)nnc1-c1ccccc1	13%	5%	1	13%	-6%	1%
Cc1cc(C(=O)CSc2nn3c(=O)c(C(C)(C)C)nnc3s2)c(C)n1C1CC1	79µM*	0%	-2	-17%	-13%	4%[11.6 µM]
O=C1OC(c2ccco2)=N/C1=C\c1ccc(-c2cccc(C(F)(F)F)c2)o1	2%	-29%	-8	-1%	79µM*	?
Cc1nc2c(c(=O)n1Cc1ccccc1Cl)c1nc3ccccc3nc1n2Cc1ccco1	.	.	.	20µM*	.	.
CSC1=C(C#N)C2(CCCCC2)C(C(=O)Nc2ccccc2)=C(C)N1	-30%	0%	3	.	-9%	-7%
CC(/C=C1\SC(=S)N(CCCC(=O)Nc2ccc(C(=O)O)cc2)C1=O)=C\c1ccccc1	?	-27%	?	?	32µM*	-12%[11.6 µM]
Nc1ccc(-c2nc3ccc(-c4nc5ccc(N)cc5[nH]4)cc3[nH]2)cc1	4µM*	2.7µM*	.	1.4µM*	6.3µM*	.
CCOc1ccc(N=C2NC(=O)/C(=C/C(=O)OC)S2)cc1	-6%	-17%	4	58%	-13%	-20%
COc1cccc(C2C3=C(N=c4s/c(=C\c5ccc(O)cc5)c(=O)n42)c2ccccc2CC3)c1OC (stereo unspecified)	4%	-8%	-2	6%	-15%	1%
CCSc1ncc(Cl)c(C(=O)N(Cc2ccc(N(C)C)cc2)C2CCS(=O)(=O)C2)n1 (stereo unspecified)	5%	-13%	2	-11%	-5%	-19%
COc1cc(OC)cc(C(=O)NC(C)CNc2ccc(Cl)cc2[N+](=O)[O-])c1 (stereo unspecified)	0%	-6%	11	?	-8%	-6%
CCc1ccc2c(c1)c(=O)c(C(=O)c1ccccc1)cn2CC(=O)Nc1ccc(C)c(Cl)c1	-2%	-19%	.	2.8µM*	?	.
CN(C)S(=O)(=O)N1CCC(Oc2cccc(C(=O)N3CCCCCCC3)c2)CC1	89µM*	-10%	0	0%	-10%	-3%[11.6 µM]
O=C(CSc1nc2ccccc2c(=O)n1Cc1ccccc1)NCc1ccco1	1%	0%	.	7%	-5%	3%
CC(C)NC(=O)N1CC[C@@]2(CCCN(C(=O)Oc3ccccc3)C2)C1	.	13%[60.1 µM]	.	.	.	.
COC/C=C/C1=CC2=CC(=O)C(C)(OC(=O)c3ccco3)C(=O)C2=CO1 (stereo unspecified)	.	.	.	28µM*	.	.
CC1CC2=C(NC(=S)NC2c2ccc(F)cc2)/C(=C/c2ccc(F)cc2)C1 (stereo unspecified)	79µM*	-8%	.	30%	-17%	-5%[11.6 µM]
O=C(NCc1ccco1)c1ccc(Cl)c(S(=O)(=O)N2CCCC2)c1	35µM*	-28%	-21	.	?	-16%
CN(CCc1ccccc1)C(=O)CC1C(=O)NCCN1Cc1ccccn1 (stereo unspecified)	.	.	3	.	-21%	-1%
O=C(N/N=C\c1cc(Br)c(Br)o1)c1cncc(Br)c1	14%	-1%	-23	0%	0%	-8%
CCCCCCCn1c(=O)c(C(=O)OC)c(N)c2ccccc21	40%	-3%	-1	2%	-29%	-9%
Cc1ccc2ccc3cc(C(=O)N4CCN(c5ccccc5F)CC4)nc3c2[nH]1	14%	3%	.	-29%	?	.
O=C1CNC(=O)/C1=C\c1ccc(O)cc1	-15%	3%	-62*	2%	?	-36%
Cc1c(N=C2C=CC(=O)c3ccccc32)c(=O)n(-c2ccccc2)n1C	?	-7%	-62*	?	45µM*	-21%
COc1ccc(S(=O)(=O)c2c(N)n(Cc3ccco3)c3nc4ccccc4nc23)cc1	7.9µM*	25µM*	-89*	?	7.9µM*	35µM*
O=C(N/N=C/C=C/c1ccco1)c1cccnc1	32µM*	-42%	.	-1%	?	-22%[57.1 µM]
CSc1nc(N2CCOCC2)nc2ccc(C)cc12	18%	3%	21	.	-17%	13%

High-throughput results (PubChem BioAssay)
